Results reported in PubChem BioAssay AID1347048 (National Center for Advancing Translational Sciences (NCATS), 2019).
In all, about 76,000 compounds went through this assay and about 1,200 (1.6%) were called active. Inconclusive results (about 4%) are left out. Calls come from the whole dose curve. Only a selection was taken, and actives are over-represented in it overall.

target: Atrial natriuretic peptide receptor 1 (Homo sapiens) (UniProt P16066); test: Natriuretic polypeptide receptor (hNpr1) antagonism - Primary qHTS; conditions: HEK293 hNpr1 GloSensor cGMP, ANP-stimulated luminescence; series mostly up to 46.3 µM; activity change, negative = inhibition: at the top concentration; note: nearly all actives have a fitted effect of over 60% in size
Method in brief: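 Compound pre-incubated 30 min at room temperature on GloSensor-loaded HEK293 cells stably carrying hNpr1 and the pGS-40F cGMP biosensor. Stimulation uses hNppA at 0.1 nM final; luminescence is taken at baseline and 20 min post-agonist.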
% is set by controls: 0 for no effect and ±100 for the full control effect; potency is the fitted concentration of half-maximal effect.

Atrial natriuretic peptide receptor 1 (Homo sapiens), sequence (P16066 whole entry, looked up): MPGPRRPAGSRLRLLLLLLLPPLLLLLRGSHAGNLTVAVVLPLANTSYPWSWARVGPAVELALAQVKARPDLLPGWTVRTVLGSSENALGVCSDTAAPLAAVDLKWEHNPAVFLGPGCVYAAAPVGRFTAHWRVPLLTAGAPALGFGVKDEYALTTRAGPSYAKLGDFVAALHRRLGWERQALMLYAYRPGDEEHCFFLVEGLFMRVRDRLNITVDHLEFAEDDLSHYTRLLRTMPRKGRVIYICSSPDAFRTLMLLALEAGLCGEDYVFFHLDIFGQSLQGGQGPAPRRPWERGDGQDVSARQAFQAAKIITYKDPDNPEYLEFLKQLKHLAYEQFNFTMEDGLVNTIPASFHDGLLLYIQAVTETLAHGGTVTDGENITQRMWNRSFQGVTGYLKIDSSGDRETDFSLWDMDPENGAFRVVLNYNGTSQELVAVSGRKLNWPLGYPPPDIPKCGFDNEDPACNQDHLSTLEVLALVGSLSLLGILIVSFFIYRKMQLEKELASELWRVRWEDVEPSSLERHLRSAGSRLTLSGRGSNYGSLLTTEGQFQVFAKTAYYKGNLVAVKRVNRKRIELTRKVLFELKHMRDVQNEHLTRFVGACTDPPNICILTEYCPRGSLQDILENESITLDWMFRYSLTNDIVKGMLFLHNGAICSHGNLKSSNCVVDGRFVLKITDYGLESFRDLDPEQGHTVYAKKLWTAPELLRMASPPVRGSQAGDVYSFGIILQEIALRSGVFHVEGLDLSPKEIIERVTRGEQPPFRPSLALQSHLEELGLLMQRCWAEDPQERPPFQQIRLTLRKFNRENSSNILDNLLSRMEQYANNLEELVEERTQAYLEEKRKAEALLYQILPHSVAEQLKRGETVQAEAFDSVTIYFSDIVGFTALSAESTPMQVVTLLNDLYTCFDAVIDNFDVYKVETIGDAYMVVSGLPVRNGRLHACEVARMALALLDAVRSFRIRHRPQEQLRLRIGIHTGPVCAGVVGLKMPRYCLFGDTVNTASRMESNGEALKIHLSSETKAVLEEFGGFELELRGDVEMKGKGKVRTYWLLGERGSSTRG

Activity change, negative = inhibition, inactive:
O=C(c1ccc(Br)cc1)N1CCN(c2cc(-c3ccccc3)[nH]n2)CC1 -23.3%
Cc1cc(NC(=O)c2ccc3c(c2)OCCN(CCC(F)(F)F)C3)ccc1F -3.62% [at 70.6 µM]
COc1cc(OC)cc(C(=O)N2CCCC(n3cc(-c4nc(C(C)C)no4)nn3)C2)c1 (centres undefined) -11.7%
O=C1N(Cc2ccc(F)cc2)C[C@H]2CN(Cc3ccncc3F)CCN12 -5.47% [at 70.6 µM]
COc1ccc(CN2C(=O)CO[C@H]3CN(Cc4cccnc4)C[C@H]32)cc1 9.88% [at 70.6 µM]
CCn1c2c(c(=O)n1-c1ccccc1)CCN(C(=O)COc1ccccc1)C2 -0.0947% [at 70.6 µM]
CCOc1ccc(CN2CCC(N3CCCC(C(=O)NC4CC4)C3)CC2)cc1 (centres undefined) -5.46%
Cc1cccc(C(=O)N2CC(Oc3cccc(-c4nc(-c5ccccc5)no4)c3)C2)c1 -1.57%
O=c1c2c(n(Cc3ccccc3)n1-c1ccccc1)CN(Cc1ccn[nH]1)CC2 -0.367% [at 70.6 µM]
O=c1[nH]c(C2CCCN(Cc3ccc(-c4ccsc4)cc3)C2)nc2ccc(F)cc12 (centres undefined) -27.1%
COc1ccc(CC(=O)N2CCC(Cc3nc(C(C)C)no3)CC2)cc1Cl -25.4%
O=C(Cc1cccnc1)N1CCCC(c2nc(CCOCC3CCCC3)no2)C1 (centres undefined) 0.532%
O=C(CCC[C@H]1NC[C@@H]2C[C@H]1CN(Cc1ccccc1)C2)NCC1CC1 -1.01%
Cc1nc(-c2cn(C3CCCN(C(=O)c4cc(F)ccc4F)C3)nn2)no1 (centres undefined) 0%
CCCNc1cc(N2CCC(CCC(=O)NCc3ccc(Cl)cc3)CC2)ncn1 -14.9%
CCNc1cc(N2CCC(CCC(=O)Nc3ccc(C)cc3C)CC2)ncn1 5.36%
O=C(NCc1ccc(Cl)cc1)c1cccn2nccc12 -5.27% [at 70.6 µM]
CCOc1cccc(-c2nnc(CCC(=O)NCCC(C)C)c(=O)[nH]2)c1 -3.78%
CCC(C)NC(=O)CN1C(=O)NC2(CCC(C(C)(C)C)CC2)C1=O (centres undefined) 12.3%
COCC1CN(Cc2ccc(OC)c(OC)c2Cl)CC12CCNCC2 (centres undefined) 0.762%
O=C(c1ccncc1)N1CCC(Cc2noc(C3CC3)n2)C1 (centres undefined) -1.24%
COc1ccc(-c2onc(C)c2C(=O)NCCC(c2ccccc2)c2ccccc2)cc1 -19.3%
COCCC(=O)N1CCC2(CC1)CC(C(=O)N1CCOCC1)N(C)C2 (centres undefined) -0.444%
O=C(Nc1ccc(F)cc1)c1ccc2ccnn2c1 -2.71% [at 70.6 µM]
CC(C)(Oc1nn(CC2CCOCC2)c2ccccc12)C(=O)NCc1ccccc1 -5.28% [at 70.6 µM]
O=C(c1cccnc1)N1CCC(Cc2nc(C3CCOCC3)no2)CC1 -27.1%
Cc1noc(C)c1-c1cc(-c2cncnc2)cn2cncc12 0.541% [at 70.6 µM]
CCN(CC)C(=O)[C@@H]1CCC[C@@H](NC2CCC2)CN(C)C(=O)C1 0.442% [at 70.6 µM]
COc1ccccc1-c1onc(C)c1C(=O)NCCC(c1ccccc1)c1ccccc1 -9.75%
COc1ccc(-c2cc(N3CCN(C(=O)c4cc(OC)cc(OC)c4)CC3)n[nH]2)cc1 -13.1%
Cc1ccccc1-n1nc(CC(N)=O)nc1-c1ccc(Cn2cnnn2)cc1 2.3%
CN(C)C(=O)C1CN(C(=O)Nc2ccc(F)cc2F)CC12CCOCC2 (centres undefined) -8.52%
CCC(=O)N1CCc2oc(C)c(C(=O)NCCN(C)C)c2C1 3.38%
O=C(Cc1ccc(F)cc1)NC1CCN(c2cc(-c3ccc(Cl)cc3)[nH]n2)CC1 -5.64%
O=C(Nc1ccc(Oc2ccccc2)cc1)O[C@@H]1CO[C@H]2[C@@H]1OC[C@@H]2NCC1CC1 -1.22% [at 70.6 µM]
COc1ccccc1-c1onc(C)c1C(=O)NCc1ccc(Cl)cc1 -13.5%
O=C(c1ccc(-c2ccc(N3CCCCC3)nc2)cc1)N1CCOCC1 -16.1%
CC1(C(=O)NCC2CCCO2)CCCc2cnc(Nc3ccccc3)nc21 (centres undefined) 7.26% [at 70.6 µM]
O=C(c1ccoc1)N1CCN(c2cc(-c3ccc(Cl)cc3)[nH]n2)CC1 0%
O=C(NC1CCCC1)N1CCCC(c2noc(COc3ccccc3)n2)C1 (centres undefined) -21.1%
O=C(c1ccccc1)N1CCOc2ccc(CN3CCc4ccccc4C3)cc2C1 -5.63%
Cc1ccc(C2Cn3nnc(C(=O)N4CCC(C(=O)Nc5ccc(Cl)cc5)CC4)c3CO2)cc1 (centres undefined) -25.5%
CC(C)c1noc(-c2cn(C3CCN(C(=O)COc4ccccc4)C3)nn2)n1 (centres undefined) 0%
CCN(Cc1ccncc1)C(=O)c1ccc2c(c1)C(O)CCCCCN2C (centres undefined) -23%
O=C(COc1ccc(F)cc1)NC1CCN(c2cn[nH]c(=O)c2)CC1 0.664%
CCOc1ccc(CC(=O)N2CCCC3(C2)Nc2cccnc2NC3=NC2CCCC2)cc1 (centres undefined) -2.91%
Cc1c(C(=O)N2CCCn3nc(C(C)O)cc3C2)sc2nc[nH]c(=O)c12 (centres undefined) -0.218%
O=C1NCCOCCCN(C(=O)CC2CCCC2)[C@H]2CCC[C@@H]12 1.56%
CN(C)C(=O)c1n[nH]c2c1CN(C(=O)c1cccc(C(F)(F)F)c1)CC2 3.83%
COc1ccc(-c2nc(C3CC(=O)N(c4ccc(F)c(Cl)c4)C3)no2)cc1OC (centres undefined) -0.022%
COc1ccc(CC(=O)N2CCC3(CC2)CC(O)CCO3)cc1OC (centres undefined) 6.61%
C(=C\c1ccccc1)/CN1CCN(c2ncncn2)CC1 -30%
CS(=O)(=O)N1C[C@H]2CCN(C(=O)c3cc(F)ccc3Cl)C[C@H]21 11.3%
Cc1ccc(C(=O)N2CCC3(CC2)CC(=O)c2ccccc2O3)cc1 6.47%
CC(C)(O)CCc1ccc(C(=O)NCc2nc(-c3ncccn3)no2)cc1 -1.7%
Fc1ccc(-c2cnc3n[nH]c(-c4ccc5c(c4)OCO5)c3n2)cc1 -3.46% [at 70.6 µM]
COc1ccc(CN2C(=O)COC[C@H]2C(=O)Nc2ccc(C(C)C)cc2)c(OC)c1 -2.17%
O=c1[nH]nc2n1CCCC2 -17.4%
Cc1ccnc(N2CCC(c3nnc(-c4ccc(F)cc4)o3)CC2)n1 4.7%
O=C(Cc1ccc(Cl)cc1)N1CCc2c(nc3cc[nH]n3c2=O)C1 1.92%
Cc1ccc2nc3n(c2c1)[C@@H](CNC(=O)COc1ccccc1)COC3 -25.6% [at 70.6 µM]
Cc1nc(CCNS(=O)(=O)c2ccc(Cl)cc2)no1 0%
O=C(c1ccoc1)N1CCCC(c2nc(CCOCC3CCCC3)no2)C1 (centres undefined) -3.27%
COc1ccc(CN2C(=O)CO[C@H]3CN(C(=O)C4CC4)C[C@H]32)cc1 2.94% [at 70.6 µM]
CCCNc1ccc2nnc(C)n2n1 2.13%
CC(C)c1noc(-c2cn(C3CCN(C(=O)c4cccc(C#N)c4)CC3)nn2)n1 0%
CN(C)c1ccc(C(=O)N2CCN(C(=O)c3nnn4c3COC(c3ccc(Cl)cc3)C4)CC2)cc1 (centres undefined) -13%
COc1ccc(C(=O)N2CCCC(n3cc(-c4nc(C5CC5)no4)nn3)C2)cc1 (centres undefined) 2.3%
CN(Cc1ccccc1)C(=O)C1(C)CCCc2cnc(Nc3cccnc3)nc21 (centres undefined) -21.7% [at 70.6 µM]
COc1cccc(CN2CCN(Cc3ncccc3C)CC2)c1O -0.599%
CCCNc1cc(N2CCC(CCC(=O)Nc3ccc(C)cc3)CC2)ncn1 -25.4%
Cc1cc(F)ccc1NC(=O)CCC1CCCN(C(=O)c2ccc(Cl)s2)C1 (centres undefined) -23%
O=C(c1cccc2[nH]ccc12)N1CCC2(CC1)N=C(c1cccc(Br)c1)NO2 -19.9%
O=C(c1ccc2c(c1)OCO2)N1CCC2(CC1)CN(c1ccncn1)CC2CO (centres undefined) 2.18%
Cc1ccccc1-n1nc(C)c(CCC(=O)NC(C)C)c1Oc1cccc(F)c1 -3.9%
Cc1cn2nc(C(=O)NCC(C)c3ccccc3)cc2c(N2CCCC2)n1 (centres undefined) 16.1%
COc1ccc(CC(=O)N2CCC(Cc3nc(-c4cnccn4)no3)CC2)cc1Cl 1.04%
COc1ccc(CNC(=O)CN2C(=O)NC3(CCC(C(C)(C)C)CC3)C2=O)cc1OC (centres undefined) 5.07%
COc1ncccc1Nc1cnc2ccc(N3CCOCC3)nn12 -10.5% [at 70.6 µM]
CCc1noc(-c2cn(C3CCN(C(=O)c4cccc(OC)c4)C3)nn2)n1 (centres undefined) -1.19%
COc1ccc(-c2nc3c(c(=O)[nH]2)CCN(C(=O)Cc2ccc(OC)c(Cl)c2)C3)cc1 0.917%
COc1ccc(C(=O)N2CCCC(Cc3nc(C4CCOCC4)no3)C2)cc1 (centres undefined) -11.9%
COc1ccc2nc3n(c2c1)[C@@H](CNC1CCCCC1)COC3 -15.1% [at 70.6 µM]
CC(C)(CC(=O)O)CC(=O)N[C@H]1CO[C@H]2[C@@H]1OC[C@@H]2n1nnnc1-c1ccccc1 1.95% [at 70.6 µM]
Cc1ccc(-c2nnc(C3CN(C(=O)CCc4ccccc4)CC34CCOCC4)o2)cc1 (centres undefined) -0.877%
CN(C)Cc1cn2c(=O)n(C)cc(-c3cccc(OCc4ccccc4)c3)c2n1 -2.84% [at 70.6 µM]
CN1CCN(Cc2ccc(Nc3ncc(-c4cccnc4)c4c3OCC4)cc2)CC1 -0.125% [at 70.6 µM]

Potency, active:
OC1(Cc2cc(-c3ccccc3)no2)CCN(c2ncncn2)CC1 3.55 µM
CN(Cc1csc(-c2ccccc2)n1)c1cc(C2CC(O)C2)nc(N)n1 (centres undefined) 2.51 µM
COc1ccc(C)cc1NC(=O)Nc1cccc(-c2ccc(N3CCCCC3)nn2)c1 10 µM
Cc1c[nH]c(CN2CCCC(CCc3ccc(F)cc3F)C2)c(C)c1=O (centres undefined) 2.51 µM
O=C1NCN(Cc2ccc(Cl)cc2)C12CCN(Cc1ccccc1)CC2 11.2 µM
O=C(NCC1CC1)c1nc2c(o1)CCN(Cc1cccc(F)c1F)CC2 22.4 µM
Cc1cccc(CN2CCc3nc(C(=O)Nc4ccc(Cl)cc4)oc3CC2)c1 8.91 µM
c1ccc(CO[C@@H]2CO[C@H]3[C@@H]2OC[C@@H]3n2nnnc2SCc2ccco2)cc1 22.4 µM
O=C(c1ccccn1)N1CC(Oc2ccc(-c3noc(C4CC4)n3)cc2)C1 14.1 µM
COc1ccc(CN2C(=O)CO[C@H]3CN(Cc4ccc5c(c4)OCO5)C[C@H]32)cc1 31.6 µM
O=C(NCc1nnc2cc(-c3nc(C4CC4)no3)ccn12)c1ccc(F)cc1Cl 7.08 µM
O=C(NC1CCCC1)N1CCC(Oc2ccc(-c3noc(C4CC4)n3)cc2)C1 (centres undefined) 8.91 µM
O=C(c1cccc(F)c1)N1CCOC[C@H](Oc2ccc(C(F)(F)F)cc2)C1 28.2 µM
Cc1cc(CNC(=O)c2ccc(-c3ccccc3Cl)o2)n(C)n1 11.2 µM
COc1ccc(-n2nc(C)c([C@H]3C=C[C@@H](OC(=O)Nc4cccc(F)c4)C3)c2C)cc1 20 µM
COc1ccc(-c2noc(CC3CCN(C(=O)Cc4ccc(C)cc4)CC3)n2)cc1 15.8 µM
CC(=O)N1CCC(NC[C@H]2O[C@H](Cc3cc(-c4cccc(O)c4)on3)CC[C@@H]2O)CC1 25.1 µM
O=C(Nc1ccc2c(c1)CCC2)c1cc2c(s1)CN(C1CC1)C2 11.2 µM
Cc1nc(-c2ccncc2)ncc1C(C)Nc1ncnc(C)c1C (centres undefined) 10 µM
Cc1ccc2nc(C3CCCN(Cc4ccc(C#N)cc4)C3)[nH]c(=O)c2c1 (centres undefined) 14.1 µM
CC(C)c1cc(C(=O)N2CCC(n3cc(-c4ccccn4)nn3)CC2)n(C)n1 10 µM
O=C(Nc1ccc(Cl)cc1)c1nc2c(o1)CCN(Cc1ccsc1)CC2 8.91 µM
